Results from PubChem BioAssay AID743126 (The Scripps Research Institute Molecular Screening Center, 2013).
About 2,100 (0.57%) of roughly 370,000 compounds were called active. Only a selection was taken, and actives are over-represented in it overall. Unmarked numbers belong to inactive results.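 The calls were made as follows: active = inhibition above mean plus 3 SD of compounds lying within the high and low control bounds (cut at about 19% in these data); inactive = the rest.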

target: Group 3 secretory phospholipase A2 (Homo sapiens) (UniProt Q9NZ20); experiment: human group III sPLA2 inhibitors, primary screen, biochemical, QFRET, BODIPY PC-A2 liposome substrate (AID 743126); conditions: QFRET BODIPY PC-A2 liposome hydrolysis, fluorescence; at 12.2 µM; stronger effect = higher value;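 also: 0% = median of test compound wells and 100% = no enzyme DMSO wells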
Sequence (Q9NZ20 whole entry, looked up): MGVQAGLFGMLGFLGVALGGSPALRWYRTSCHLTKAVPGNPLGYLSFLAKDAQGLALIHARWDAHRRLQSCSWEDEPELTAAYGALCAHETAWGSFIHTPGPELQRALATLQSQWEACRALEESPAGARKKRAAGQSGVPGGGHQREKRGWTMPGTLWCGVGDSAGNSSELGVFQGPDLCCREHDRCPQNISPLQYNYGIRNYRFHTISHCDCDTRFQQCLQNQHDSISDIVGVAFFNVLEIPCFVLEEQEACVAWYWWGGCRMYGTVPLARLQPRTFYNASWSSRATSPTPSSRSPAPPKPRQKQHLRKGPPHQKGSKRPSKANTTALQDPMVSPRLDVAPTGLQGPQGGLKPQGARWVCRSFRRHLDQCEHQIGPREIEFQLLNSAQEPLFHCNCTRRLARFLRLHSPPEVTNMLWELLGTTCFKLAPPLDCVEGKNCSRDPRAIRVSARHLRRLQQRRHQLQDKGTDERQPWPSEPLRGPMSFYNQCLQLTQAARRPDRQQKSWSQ

Structure (SMILES) | inhibition
CCCCCCN1CCS(=O)(=O)N(Cc2ccc(C(F)(F)F)cc2)C(C(=O)OC)C1 (stereo not given) | 5.31%
CC(C)=C1C2CCC1C1C(=O)N(NC(=O)c3ccco3)C(=O)C21 (stereo not given) | 0.15%
Nc1[nH]c(C(=O)c2ccc(Br)cc2)c(-c2ccc3c(c2)OCO3)c1C(=O)NCCc1c[nH]c2ccccc12 | -43.9%
CC(=O)Nc1nc2ncccn2c1-c1ccc(C(F)(F)F)cc1 | 11.9%
CCCCNC(=O)C[C@@H]1C(=O)N(CCc2ccc(Cl)cc2)C2=CCCC[C@]21C(=O)OCC | -11%
CN(C(=O)CSc1nnc(Nc2ccccc2)s1)C1CCS(=O)(=O)C1 (stereo not given) | -0.8%
CCN(Cc1ccccc1)C(=O)CN1C(=S)NC(C)(C)CC1C (stereo not given) | 31.1% (active)
COc1ccccc1CC(=O)Nc1ccc(S(=O)(=O)N2CCCC2)cc1 | -5.06%
CCOc1ccc(-n2c(SCC(=O)Nc3cc(C)c(NC(=O)c4ccccc4)cc3OC)nnc2-c2cccc(Cl)c2)cc1 | 2%
CCCCn1c(N)c(N(CCOC)C(=O)c2sc3ccccc3c2Cl)c(=O)[nH]c1=O | 5.32%
COC(=O)C(C)n1cnc2c(nnn2-c2ccc(F)cc2)c1=O (stereo not given) | 21.6% (active)
C/C(=N\NS(=O)(=O)c1cccc([N+](=O)[O-])c1)c1cc2ccccc2o1 | 3.51%
FC(F)(F)c1cccc(Cn2ccc3ccc(-c4ccc5ccn(Cc6ccccc6)c5c4)cc32)c1 | -7.36%
O=C1CCC2(CCC(c3ccc(Cl)cc3)CC2)N1CCO (stereo not given) | 7.89%
Nc1[nH]c(C(=O)c2ccccc2)c(-c2ccc(Br)cc2)c1C(=O)NC1CC1 | 25.4% (active)
c1coc(CCNc2ncnc3ccc(-c4ccc5c(c4)OCO5)cc23)c1 | -19.4%
Cc1cccc(N2CCN(C(=O)c3ccccc3NC(=O)C3CCCCC3C(=O)O)CC2)c1 (stereo not given) | 7.57%
O=C(NNC(=S)NC(=O)c1cn(-c2ccccc2)nc1-c1ccccc1)c1ccncc1 | 19.6% (active)
O=C(COc1ccc(S(=O)(=O)NCc2ccccc2)cc1)N1CCOCC1 | 20.9% (active)
COCCn1c(SCC(=O)Nc2cc(Cl)ccc2OC)nc2c(c1=O)SC(C)C2 (stereo not given) | -0.04%
O=C(O)/C=C/C(=O)NNc1ccc([N+](=O)[O-])cc1 | -1.39%
CCCCn1c(N)c(N(CCOC)C(=O)CSCC(=O)Nc2cccc(C)c2)c(=O)[nH]c1=O | 0.3%
Fc1ccccc1Cc1ccc(Cl)nn1 | 9.12%
CC1CCN(c2ccc(C(=O)O)cc2NS(=O)(=O)c2ccc(Br)s2)CC1 | -18.5%
CCCCCOC(=O)c1ccc(N2C(=O)C3C4C=CC(C4)C3C2=O)cc1 (stereo not given) | -15.1%
